Results filed as inconclusive are left out. Where a call stands in place of a potency, no number is given. Calls of active or inactive are those of the source. The call rests on the fitted dose curve; in most records, active means well fitted curve in the direction sought with a large enough effect; inconclusive means small, poorly fitted or top-dose-only effect, or another doubt; inactive means no such curve, though single readings can be large; an effect the other way counts as inactive or inconclusive. Peptide text beside a SMILES is read from it. * marks the point of attachment. Hexanoyl = CCCCCC(=O)*
Legend:
[1] = OV-KATE Cancer Cell Toxicity qHTS against the NCATS CANVASS Library (AID 1347345); further: potency means the concentration at half of the fitted maximal effect
Procedure, shortened: (§1)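 Cells were seeded at 1000 per well, allowed 4 h at 37 degrees C/5% CO2, then pin-treated with an 11-point compound series. After 72 h, viability was read as CellTiter-Glo luminescence following 15min at room temperature.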

[2] = HPAF-II Cancer Cell Toxicity qHTS against the NCATS CANVASS Library (AID 1347346); further: nearly all actives have a fitted effect of over 55% in size; further: potency means the concentration at half of the fitted maximal effect
Procedure, shortened: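 HPAF-II cells were seeded at 1000 cells/well, allowed to settle for 4 h at 37 degrees C, then exposed to compounds in an 11-point series for 72 h. Viability was read by CellTiter-Glo luminescence.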

[3] = OV-SAHO Cancer Cell Toxicity qHTS against the NCATS CANVASS Library (AID 1347348); further: series mostly up to about 38 µM; nearly all actives have a fitted effect of over 55% in size
Procedure, shortened: as §1

[4] = Panc-1005 Cancer Cell Toxicity qHTS against the NCATS CANVASS Library (AID 1347349); further: nearly all actives have a fitted effect of over 60% in size; further: potency means the concentration at half of the fitted maximal effect
Procedure, shortened: as §1

[5] = SW1088 Cancer Cell Toxicity qHTS against the NCATS CANVASS Library (AID 1347350); further: nearly all actives have a fitted effect of over 75% in size; further: potency means the concentration at half of the fitted maximal effect
Procedure, shortened: as §1

[6] = HEK293 24hr Apoptosis Induction qHTS against the NCATS CANVASS Library (AID 1347359)
Procedure, shortened: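 HEK293 cells, 500 per well, exposed to an 11-point compound series for 24 hours at 37 degrees C. Caspase 3/7 activity read by Caspase-Glo luminescence (DEVD substrate) after 15 min at room temperature.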

[7] = target: Luciferin 4-monooxygenase (Photinus pyralis) (UniProt P08659); test: Firefly luciferase counterscreen qHTS: Assay Interference Panel against the NCATS CANVASS Library (AID 1347363); further: series mostly up to about 57 µM
Procedure, shortened: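 Purified P. pyralis luciferase (0.04 ug/mL, 4x reagent) added to Tris-acetate buffer with 0.013 mM D-luciferin, 0.013 mM ATP and 13.3 mM Mg-acetate; compounds preincubated 15 min, then luminescence read after 5 min, RT.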

[8] = target: Nuclear receptor subfamily 1 group I member 3 (Homo sapiens) (UniProt Q14994); test: qHTS for Constitutive Androstane Receptor (CAR) Antagonist screened against the NCATS CANVASS Library (AID 1347372);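 further: cells stimulated with 50 nM CITCO agonist so inhibition reflects antagonism; series mostly up to about 46 µM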
Procedure, shortened: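 HepG2 cells stably carrying hCAR and CYP2B6-2.2kb luciferase reporter, 2500 cells/well, compound with 50 nM CITCO agonist for 24hr at 37C. ONE-Glo luminescence measured CAR activity; CellTiter-Fluor read viability.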

[9] = qHTS for Hypoxia signaling pathway (HIF-1) antagonists against the NCATS CANVASS Library (AID 1347374); further: nearly all actives have a fitted effect of over 60% in size; further: potency means the concentration at half of the fitted maximal effect
Procedure, shortened: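 HRE-bla ME-180 cells (2,000/well, 0.5% dialyzed FBS) were pre-incubated 5 h, then given an 11-point compound series plus CoCl2 (60 uM solution as added) for 17 h at 37C. CCF4 β-lactamase read (ex 405, em 460/530 nm) after 2 h at RT.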

[10] = DH5-alpha competent E. coli microbial cell viability qHTS against the NCATS CANVASS Library (AID 1347377); conditions: outcome: dose series up to 46.1 µM unless noted
Procedure, shortened: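 DH5-alpha E. coli suspension (0.9 OD culture diluted to 0.2 OD) exposed to compounds in an 11-point series, overnight at 37C, 5% CO2. Viability read as ATP by BacTiter-Glo luminescence after 20 min at room temperature.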

[11] = Cytotoxicity qHTS for assessment of Hepg2 cells membrane integrity screened against the NCATS CANVASS Library (AID 1347387)
Procedure, shortened: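 HepG2 cells (2000/well) attached overnight at 37C, then received compounds in an 11-point series at 0.59 nM - 46 uM final for 5 hr. LDH release was detected fluorometrically (ex 560/em 590 nm) with CytoTox-ONE reagent after 10 min at room temperature.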

[12] = qHTS for inhibitors of ER calcium dysfunction: SERCaMP assay screened against the NCATS CANVASS Library (AID 1347393);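 further: series mostly up to about 77 µM; lower secreted reporter signal means inhibitor of ER calcium depletion; nearly all actives have a fitted effect of over 40% in size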
Procedure, shortened: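 SH-SY5Y GLuc-SERCaMP, 1000 cells/well, 4 h attach; cpd 16 h, 37C/5% CO2; thapsigargin (added as 6x 600 nM) 4 h; coelenterazine; luminescence. Reduced reporter release = ER Ca stabilization.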

[13] = UWB1.289 Cancer Cell Toxicity qHTS against the NCATS CANVASS Library (AID 1347347); further: nearly all actives have a fitted effect of over 60% in size; further: potency means the concentration at half of the fitted maximal effect
Procedure, shortened: as §1

[14] = U-118MG Cancer Cell Toxicity qHTS against the NCATS CANVASS Library (AID 1347351); further: potency means the concentration at half of the fitted maximal effect
Procedure, shortened: as §1

[15] = A2780 Cisplatin Sensitive Ovarian Cancer Cell Toxicity qHTS against the NCATS CANVASS Library (AID 1347353); further: nearly all actives have a fitted effect of over 60% in size; further: potency means the concentration at half of the fitted maximal effect
Procedure, shortened: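 A2780 cisplatin-sensitive cells (750 per well) were seeded, left 4 h at 37 °C, then pin-dosed in an 11-point series. After 72 h at 37 °C/5% CO2, viability was measured as ATPLite luminescence.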

[16] = test system: NAD(P)H diaphorase (Clostridium kluyveri); test: Diaphorse counterscreen qHTS: Assay Interference Panel against the NCATS CANVASS Library (AID 1347362)
Procedure, shortened: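 Clostridium kluyveri diaphorase in PBS + 0.01% Tween-20 preincubated 15 min with compounds. Resazurin and NADH then added for 5 min at room temperature in the dark; resorufin fluorescence read (ex 525, em 598).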

[17] = KB-8-5-11 Cancer Cell Toxicity qHTS against the NCATS CANVASS Library (AID 1347364); further: nearly all actives have a fitted effect of over 75% in size; further: potency means the concentration at half of the fitted maximal effect
Procedure, shortened: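 KB-8-5-11 cells (500/well) in DMEM + 10% FBS were exposed to compounds in an 11-point qHTS series for 72 hr at 37C, 5% CO2. Viability was read by CellTiter-Glo luminescence.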

[18] = qHTS for activators of Nrf2/ARE signaling pathway screened against the NCATS CANVASS Library (AID 1347391); further: nearly all actives have a fitted effect of over 60% in size; further: potency means the concentration at half of the fitted maximal effect
Procedure, shortened: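 ARE-bla HepG2 beta-lactamase reporter cells, 2000 cells/well, were preincubated 5 h, then exposed to compounds (11-point series) for 16 h at 37C. CCF4 fluorescence (ex 405, em 460/530 nm) after 2 h at room temperature.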

[19] = qHTS for activators of dead-cell proteases activity screened against the NCATS CANVASS Library (AID 1347392);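 further: luminescence from protease leaking out of membrane-damaged cells cleaving impermeant substrate; rising signal means more cytotoxicity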
Procedure, shortened: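 HepG2 cells, 2000/well, attached 18 h at 37C, then exposed to compounds (11-point qHTS) for 5 h. Dead-cell protease release read as luminescence from cell-impermeant AAF-aminoluciferin substrate after 15 min at room temperature.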

[20] = qHTS for Hypoxia signaling pathway (HIF-1) agonists against the NCATS CANVASS Library (AID 1347375)
Procedure, shortened: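 HRE-bla ME-180 cells (beta-lactamase reporter under hypoxia responsive element) in 0.5% dialyzed FBS medium, 5 h at 37C, then compound 17 h, 11-point qHTS series. CCF4-AM FRET substrate 2 h RT; 460/530 nm emission read.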

Luciferin 4-monooxygenase (Photinus pyralis), sequence (P08659 whole entry, looked up): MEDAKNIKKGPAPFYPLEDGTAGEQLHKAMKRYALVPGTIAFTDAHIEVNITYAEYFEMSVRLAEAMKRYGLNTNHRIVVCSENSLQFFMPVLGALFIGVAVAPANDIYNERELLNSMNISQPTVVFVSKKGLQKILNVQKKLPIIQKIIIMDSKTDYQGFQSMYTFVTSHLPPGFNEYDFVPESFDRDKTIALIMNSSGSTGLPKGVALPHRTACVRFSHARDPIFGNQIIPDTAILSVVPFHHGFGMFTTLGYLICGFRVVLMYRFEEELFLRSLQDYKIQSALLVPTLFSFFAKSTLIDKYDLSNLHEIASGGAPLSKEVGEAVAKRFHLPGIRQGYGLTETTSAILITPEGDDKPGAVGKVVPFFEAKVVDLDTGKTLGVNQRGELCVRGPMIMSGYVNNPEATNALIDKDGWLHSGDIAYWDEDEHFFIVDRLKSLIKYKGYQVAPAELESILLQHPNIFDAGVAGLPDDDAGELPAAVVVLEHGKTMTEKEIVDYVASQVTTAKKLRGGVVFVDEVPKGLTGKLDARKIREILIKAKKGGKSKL
Nuclear receptor subfamily 1 group I member 3 (Homo sapiens), sequence (Q14994 whole entry, looked up): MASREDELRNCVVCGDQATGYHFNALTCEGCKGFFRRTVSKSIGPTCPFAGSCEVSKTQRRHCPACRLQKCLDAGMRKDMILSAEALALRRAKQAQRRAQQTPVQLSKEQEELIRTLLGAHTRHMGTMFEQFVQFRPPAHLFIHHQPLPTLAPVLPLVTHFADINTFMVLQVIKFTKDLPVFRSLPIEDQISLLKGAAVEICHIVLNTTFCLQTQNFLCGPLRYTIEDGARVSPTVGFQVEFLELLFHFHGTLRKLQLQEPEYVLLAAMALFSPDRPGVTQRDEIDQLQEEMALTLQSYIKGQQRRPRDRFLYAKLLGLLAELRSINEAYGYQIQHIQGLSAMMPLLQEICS

Row | SMILES | Potency [1] | Potency [2] | Potency [3] | Potency [4] | Potency [5] | Potency [6] | Potency [7] | Potency [8] | Potency [9] | outcome [10] | outcome [11] | Potency [12] | Potency [13] | Potency [14] | Potency [15] | Potency [16] | Potency [17] | Potency [18] | Potency [19] | outcome [20]
1 | COc1c(O)cc(O)c2c(=O)cc(-c3ccccc3)oc12 | inactive | inactive | inactive | inactive | inactive | inactive | inactive | inactive | 10.6 µM (active) | inactive | inactive | inactive | – | – | – | – | – | – | – | –
2 | [C-]#[N+][C@@]12C(=O)[C@@H]3[C@@H](O[C@@]4(C(=O)N(C)c5cccc1c54)C3(C)C)C(=O)[C@@]2(C)C=C | inactive | inactive | inactive | inactive | inactive | inactive | inactive | inactive | 2.98 µM (active) | inactive | inactive | – | inactive | inactive | inactive | inactive | inactive | inactive | inactive | –
3 | CC[C@@H]1C[C@@]2(CC)OC(=O)[C@@]3(CC)[C@H](CC)[C@@H]1[C@@H]23 | inactive | inactive | inactive | inactive | inactive | – | inactive | – | inactive | inactive | – | inactive | inactive | inactive | inactive | inactive | inactive | inactive | – | inactive
4 | CN1C(=O)C(=O)N2C(=C[C@]3(c4c[nH]c5ccccc45)c4ccccc4N[C@H]23)C1=O | inactive | inactive | inactive | inactive | inactive | inactive | inactive | inactive | inactive | inactive | inactive | inactive | inactive | inactive | inactive | inactive | inactive | inactive | inactive | inactive
5 | C=C1C[C@]23C=CC(=O)[C@@](C)(CCCC(C)C(=O)N[C@@H](CO)C(=O)O)[C@@H]2C[C@@H]1CC3 (some centres not stated) | inactive | inactive | inactive | inactive | inactive | – | – | inactive | inactive | inactive | inactive | inactive | inactive | – | inactive | inactive | inactive | inactive | inactive | inactive
6 | C=C(Cl)[C@](Cl)(CBr)CC[C@@H](Br)C(C)(C)Cl | 10.6 µM (active) | 6.68 µM (active) | inactive | 3.75 µM (active) | 2.98 µM (active) | inactive | inactive | inactive | – | inactive | – | – | 14.9 µM (active) | 8.41 µM (active) | – | inactive | 9.35 µM (active) | – | – | –
7 | COC(=O)c1cccc2oc(-c3cccc4oc(-c5c(C)cccc5O)nc34)nc12 | inactive | 2.66 µM (active) | – | – | 0.168 µM (active) | inactive | inactive | inactive | 0.941 µM (active) | – | – | – | 5.29 µM (active) | inactive | 3.32 µM (active) | inactive | – | 1.86 µM (active) | – | inactive
8 | CC(C)=CCCC(C)(O)[C@H]1CC=C(C)C(O)C1 (some centres not stated) | inactive | inactive | inactive | inactive | inactive | inactive | inactive | – | inactive | inactive | inactive | inactive | inactive | inactive | inactive | inactive | inactive | inactive | inactive | inactive
9 | CCCCCC(=O)N[C@@H](CC(C)C)C(=O)N[C@H](C=O)CCC(=O)O (Hexanoyl-Leu-Glu-aldehyde) | inactive | inactive | inactive | inactive | inactive | inactive | inactive | inactive | inactive | inactive | inactive | inactive | inactive | inactive | inactive | inactive | inactive | inactive | inactive | inactive
10 | C[C@@]12CCC[C@@](C)(C(=O)OP(=O)(O)OC[C@H]3O[C@@H](n4cnc5c(N)ncnc54)[C@H](O)[C@@H]3O)[C@H]1C[C@@H](O)[C@@]13C[C@@H](CC[C@@H]21)[C@](C)(O)C3 | inactive | 4.73 µM (active) | inactive | inactive | inactive | inactive | – | – | – | – | – | inactive | inactive | inactive | inactive | inactive | inactive | inactive | – | –
11 | C/C=C/[C@H]1[C@H]2C(=O)c3c(O)c(C)c(O)c(C)c3[C@]1(C(=O)O)C(=O)C=C2C | inactive | inactive | inactive | inactive | inactive | inactive | – | inactive | inactive | inactive | – | inactive | inactive | inactive | inactive | – | inactive | inactive | inactive | inactive
12 | C/C=C1/C2=CCCN3C(=O)O[C@H]([C@H]1O)[C@H]23 | inactive | inactive | inactive | inactive | inactive | – | – | – | inactive | inactive | inactive | inactive | – | inactive | inactive | – | – | inactive | – | inactive
13 | CC(C)=CCC[C@]1(C)[C@H]2CC(=O)[C@@]3(CO3)[C@@H]1C2 | inactive | inactive | inactive | inactive | inactive | – | – | – | inactive | inactive | inactive | inactive | inactive | inactive | inactive | inactive | inactive | inactive | – | inactive
